Source: PubChem (National Center for Advancing Translational Sciences (NCATS))
LmPK inh: qHTS Assay for Inhibitors of Leishmania Mexicana Pyruvate Kinase (LmPK); Q27686; purified LmPK, Kinase-Glo ATP luminescence, 1 h; Potency, µM (top dose mostly 57.5 µM), for the others: at the top dose activity change, negative = inhibition, usual class: inhibitors; 290,000 tested, 0.37% active; AID 1721, 2009; further: potency means the concentration at half of the fitted maximal effect; on the % scale 0 is the no-effect control and ±100 the full control effect
Target sequence (Q27686 whole entry, looked up): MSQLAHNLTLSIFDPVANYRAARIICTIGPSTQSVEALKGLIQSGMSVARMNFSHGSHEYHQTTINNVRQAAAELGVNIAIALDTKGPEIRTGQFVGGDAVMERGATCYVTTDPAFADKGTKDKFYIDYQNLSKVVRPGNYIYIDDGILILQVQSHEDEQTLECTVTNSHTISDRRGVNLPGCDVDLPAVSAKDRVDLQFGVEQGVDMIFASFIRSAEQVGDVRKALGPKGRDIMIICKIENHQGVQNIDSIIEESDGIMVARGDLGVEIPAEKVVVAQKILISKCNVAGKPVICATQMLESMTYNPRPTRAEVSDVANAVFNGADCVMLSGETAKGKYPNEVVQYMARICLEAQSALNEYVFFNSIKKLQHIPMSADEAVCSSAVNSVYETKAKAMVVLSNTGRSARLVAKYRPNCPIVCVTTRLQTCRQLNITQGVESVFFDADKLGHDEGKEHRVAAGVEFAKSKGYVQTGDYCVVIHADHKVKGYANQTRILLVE
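qHTS format; LmPK 0.1 nM; substrates PEP 0.5 mM and ADP 0.1 mM. One-hour room-temperature incubation, then coupled luciferase luminescence; 0.5 nM enzyme wells mark activation.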
Shiga inhibitor: A qHTS for Small Molecule Inhibitors of Shiga Toxin. Vero cells, Shiga toxin protein synthesis inhibition reporter. 290,000 tested, 9.2% active. inhibition, % at 38.7 µM; in the data active means inhibition mostly above about 28%, no sharp cut-off; inactive means mostly below about 43%; further: 0% is about no effect
NS1 function inh: qHTS Assay for Inhibitors of Influenza NS1 Protein Function. 270,000 tested, 0.4% active. Potency, µM (highest dose often 46.1 µM), without a hit: top-dose activity, positive = more growth. AID 2326, 2010; calls by dose curve; further: potency means the concentration at half of the fitted maximal effect; actives are rising curves; nearly all actives have a fitted effect of over 50% in size
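Growth recovery, yeast-based: influenza A NS1 expressed in S. cerevisiae causes slow growth, and suppressors are detected by OD600. The parent strain without NS1 is used as positive control.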
CHX counter: Cycloheximide Counterscreen for Small Molecule Inhibitors of Shiga Toxin. 300,000 tested, 12% active. max response, %. AID 2314, 2010. cell reporter, cycloheximide protein synthesis inhibition counterscreen; in the data active means max response mostly above about 13%, no sharp cut-off; inactive means mostly below about 14%; further: read at 38.3 µM for the half of the compounds with a filed dose; 0% is about no effect
Giardia FBPA inh-1: qHTS Assay for Inhibitors of Fructose-1,6-bisphosphate Aldolase from Giardia Lamblia | purified Giardia FBPA | Potency, µM (titrated, usually from 59.6 µM), inactives show at the top dose activity, negative = inhibition, hits mostly inhibitors | AID 2451, 2010 | A8B2U2 | 290,000 tested, 0.71% active; further: potency means the concentration at half of the fitted maximal effect; on the % scale 0 is the no-effect control and ±100 the full control effect; nearly all actives have a fitted effect of over 55% in size
Target sequence (A8B2U2 whole entry, looked up): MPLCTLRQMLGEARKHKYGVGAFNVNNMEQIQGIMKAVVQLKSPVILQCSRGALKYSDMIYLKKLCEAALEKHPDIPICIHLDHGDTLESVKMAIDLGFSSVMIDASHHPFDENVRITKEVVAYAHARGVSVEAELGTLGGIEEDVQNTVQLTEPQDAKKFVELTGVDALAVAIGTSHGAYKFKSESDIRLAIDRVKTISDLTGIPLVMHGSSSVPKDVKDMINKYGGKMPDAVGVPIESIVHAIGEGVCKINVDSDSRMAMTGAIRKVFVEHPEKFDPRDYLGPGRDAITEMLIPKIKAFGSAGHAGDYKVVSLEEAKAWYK
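Giardia FBPA (40 nM reagent) was preincubated 10 min at RT with compound (up to 57.5 uM final), then substrate plus GAPDH/TPI/NAD/arsenate coupling system with diaphorase/resazurin was added; resorufin fluorescence (525/598 nm) was read after 20 min.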
Giardia growth: qHTS Assay for Inhibitors of Fructose-1,6-bisphosphate Aldolase from Giardia Lamblia: Giardia lamblia growth inhibition; shares compounds with Giardia FBPA inh-1; Giardia lamblia trophozoite growth inhibition; Potency, µM (top dose mostly 57.5 µM), without a hit: top-dose activity change, negative = inhibition, actives largely listed as inhibitors; 1,500 tested, 5% active;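 further: potency means the concentration at half of the fitted maximal effect; trophozoites exposed to compound for 48 h at 37 °C; on the % scale 0 is the no-effect control and ±100 the full control effect; nearly all actives have a fitted effect of over 70% in size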
Mammalian tox: qHTS Assay for Inhibitors of Fructose-1,6-bisphosphate Aldolase from Giardia Lamblia: Mammalian cellular toxicity | shares compounds with Giardia FBPA inh-1 | mammalian cell viability counter-screen, qHTS | Potency, µM (top dose mostly 57.5 µM), inactives show at the highest dose viability change, negative = toxicity, most hits filed as inhibitors | 1,500 tested, 4% active | AID 2786, 2010;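 further: Chinese hamster ovary cells used as mammalian cytotoxicity surrogate; viability measured as cellular ATP by luminescence; potency means the concentration at half of the fitted maximal effect; compound exposure lasted 48 h before reading; on the % scale 0 is the no-effect control and ±100 the full control effect; nearly all actives have a fitted effect of over 60% in size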
Giardia FBPA inh-2: qHTS Assay for Inhibitors of Fructose-1,6-bisphosphate Aldolase from Giardia Lamblia: Primary screen confirmation; 1,500 tested, 5% active; Potency, µM (highest dose often 57.5 µM), without a hit: at the highest dose activity change, negative = inhibition, hits mostly inhibitors; shares compounds with Giardia FBPA inh-1; purified Giardia aldolase enzyme activity, qHTS; further: potency means the concentration at half of the fitted maximal effect; on the % scale 0 is the no-effect control and ±100 the full control effect; nearly all actives have a fitted effect of over 45% in size
Rabbit FBPA inh: qHTS Assay for Inhibitors of Fructose-1,6-bisphosphate Aldolase from Giardia Lamblia: Rabbit FBPA Selectivity; shares compounds with Giardia FBPA inh-1; Rabbit muscle FBPA enzyme inhibition, selectivity counter-screen; Potency, µM (doses to about 57.5 µM), for inactives: at the highest dose activity, negative = inhibition, usual class: inhibitors; 1,500 tested, 4% active; AID 2794, 2010; further: potency means the concentration at half of the fitted maximal effect; on the % scale 0 is the no-effect control and ±100 the full control effect; nearly all actives have a fitted effect of over 60% in size
GAPDH counter: qHTS Assay for Inhibitors of Fructose-1,6-bisphosphate Aldolase from Giardia Lamblia: Coupling assay counterscreen confirmation; shares compounds with Giardia FBPA inh-1; GAPDH coupling enzyme counterscreen, biochemical, qHTS; Potency, µM (doses to about 57.5 µM), inactives show top-dose activity change, negative = inhibition, most hits filed as inhibitors; 1,500 tested, 6% active; further: potency means the concentration at half of the fitted maximal effect; on the % scale 0 is the no-effect control and ±100 the full control effect; nearly all actives have a fitted effect of over 55% in size
Starred values were filed as active, the others as inactive; u = inconclusive; x = no result shown; ! = not active in a repeat; [ ] = dose if it differs, or a comment. Shown are actives, neighbours in structure and some others; about 14% of the full set was active somewhere. Unless noted, the call rests on the fitted dose curve; in most records, active means well fitted curve in the direction sought with a large enough effect; inconclusive means small, poorly fitted or top-dose-only effect, or another doubt; inactive means no such curve, though single readings can be large; an effect the other way counts as inactive or inconclusive.

SMILES | LmPK inh | Shiga inhibitor | NS1 function inh | CHX counter | Giardia FBPA inh-1 | Giardia growth | Mammalian tox | Giardia FBPA inh-2 | Rabbit FBPA inh | GAPDH counter
COc1ccc(OC)c(-c2csc(NC(=O)c3ccc(F)cc3)n2)c1 | 1% | 12 | -27% | 14 | 22µM* | -9%[10.4 µM] | -17% | 3% | 6% | 2%
COc1cccc(CN(C)C(=O)c2ccc(Oc3ccccc3)cc2)c1OC | -9% | -7 | -20% | 10 | -11% | x | x | x | x | x
Cc1cccc(NC(=O)c2ccccc2Br)n1 | 2% | 28 | -12% | 13 | -3% | x | x | x | x | x
O=C(Nc1nccs1)c1cn2ccccc2n1 | 25µM* | -19 | -5% | 10 | 14µM* | u | 20µM* | -7% | -3% | 1%
CC(C)(C)NNC(=S)Nc1ccc(S(=O)(=O)N2CCOCC2)cc1 | 1% | 8 | x | -2 | 22µM* | -3%[10.4 µM] | -5% | 0% | 7% | 8%
COc1ccc(CNC(=O)c2ccncc2)cc1 | 5% | -1 | -1% | 1 | 2% | x | x | x | x | x
Nc1nc(N)c2nn(-c3ccc(C(=O)O)cc3)nc2n1 | x | x | -3% | x | x | x | x | x | x | x
Cc1ccc(SCc2c(C#N)c3ccccc3n2C)cc1 | 5% | 30 | -8% | 2 | -4% | x | x | x | x | x
CCCn1nnc(NC(=S)NC(=O)CC)n1 | 3% | 20 | -2% | -1 | 5.6µM* | u | -5% | -1% | 1% | 4%
O=C(Nc1ccnn1C1CCN(Cc2cc(Cl)ccc2O)CC1)C1CC1 | -3% | -4 | 9% | -1 | 3% | x | x | x | x | x
Cc1cnc(C(=O)Nc2nccs2)cn1 | -22% | 108* | u | 64* | 20µM* | -9% | 18% | 3% | 2% | 11%
CCOc1ccc2[nH]c(C(=O)N/N=C/c3ccccc3OC)cc2c1 | 0% | 20 | 1% | -1 | 8% | x | x | x | x | x
Cc1ccnc(SC2CC(=O)N(c3ccc(F)cc3)C2=O)n1 (centres undefined) | 1% | -14 | 9% | -3 | -6% | x | x | x | x | x
CN1CCN(c2ncncc2-c2cccnc2)CC1 | x | x | x | x | -1% | x | x | x | x | x
CC(CCC(=O)O)C1CCC2C3CC[C@H]4CC(O)CC[C@@]4(C)C3CC(O)[C@]12C (some centres undefined) | x | x | x | x | 13% | x | x | x | x | x
CN(C)S(=O)(=O)c1ccc(NC(=S)NC(=O)c2cccs2)cc1 | 7% | 23 | 6% | 11* | 18µM* | -9%[10.4 µM] | -17% | 7% | 5% | 11%
O=C(NC(=S)Nc1ccccc1Br)c1cccnc1 | -3% | x | 2% | 10 | 6.3µM* | u | -9% | -7% | 5% | -1%
O=C(c1ccco1)N1CCC[C@@]2(CCN(Cc3ccccc3)C2)C1 | x | x | x | x | -3% | x | x | x | x | x
C=CCn1c(SCC(=O)c2ccc(O)c(O)c2)nnc1-c1ccccc1OC | 4% | 16 | -12% | -3 | 3.2µM* | u | u | -19% | -18% | 8%
CC(CN1CCCC1)OC(=O)c1ccc(Cl)cc1Cl (centres undefined) | 0% | -2 | -17% | 6 | 16µM* | 18% | -10% | 0% | -1% | -19%
c1nc(N2CC2)c2cnn([C@@H]3CCCCO3)c2n1 | x | x | -4% | x | x | x | x | x | x | x
COC(=O)[C@@H](Cc1c[nH]c2ccccc12)NC(=O)CCC(=O)c1ccc(Br)cc1 | 4% | 16 | -37% | 7 | -6% | x | x | x | x | x
CN1CC[C@]2(C)c3cc(O)ccc3N(C)[C@@H]12 | x | x | x | x | 1µM* | -2%[19.1 µM] | -23%[28.7 µM] | 2.2µM* | 3.2µM* | 3.2µM*
CCOC(=O)c1sc(NC(=S)NC(=O)c2cccc(OC)c2)nc1C | 4% | 5 | -1% | 10 | u | x | x | x | x | x
S=C(Nc1ccccc1)c1ccccn1 | u | 80* | -4% | 47* | 3.2µM*! | -14%[38.3 µM] | 20µM* | -8% | -8% | -10%
SMILES | LmPK inh | Shiga inhibitor | NS1 function inh | CHX counter | Giardia FBPA inh-1 | Giardia growth | Mammalian tox | Giardia FBPA inh-2 | Rabbit FBPA inh | GAPDH counter
O=C(c1ccccc1)c1ccccc1N1C(=O)C=CC1=O | 14µM* | 17 | -76% | 10 | 16µM* | -7%[10.4 µM] | 7% | -10% | -19% | -21%
CCOC(=O)CN1C(=O)NC2(CCCc3ccccc32)C1=O (centres undefined) | -4% | 1 | 0% | -1 | 4% | x | x | x | x | x
O=C(NC1CCCCCC1)C(=O)NC1CC1 | -1% | 10 | -6% | 9 | 10% | x | x | x | x | x
NNC(=O)c1ccc(Cn2cc(Br)cn2)cc1 | 5% | -17 | u | -3 | 5% | x | x | x | x | x
O=Nc1onc(-c2ccc([N+](=O)[O-])cc2)c1NO | 4% | -10 | x | -1 | 14µM* | u | 1% | -14% | -4% | 16%
COC(=O)c1ccc(NC(=S)NC(=O)c2cccnc2)cc1 | -2% | 10 | 8% | -2 | 7.1µM* | -13%[38.3 µM] | -22% | 1% | 10% | 5%
CC(C)N(Cc1nccn1C)C(=O)c1cc(COc2ccc(F)cc2Cl)on1 | 1% | 19 | -2% | 1 | -23% | x | x | x | x | x
CSc1ccccc1NC(=O)c1ccc([N+](=O)[O-])cc1 | 0% | 18 | x | 5 | -3% | x | x | x | x | x
Cc1ccc(S(=O)(=O)N2CCCCC2)cc1NC(=O)CNCc1ccco1 | -3% | 18 | 0% | 10 | 7.9µM* | u | 7% | 9% | 3% | 1%
O=C(NC(=S)Nn1cnnc1)c1ccccc1Br | 1% | -5 | 1% | 1 | 11µM* | u | -3% | 3% | 5% | 16%
Cc1cn(C2CC3OCC(NC(=O)C(NC(=O)OC(C)(C)C)C(C)OCc4ccccc4)C3O2)c(=O)[nH]c1=O (centres undefined) | x | -3 | x | -2 | 8% | x | x | x | x | x
COc1ccc(S(=O)(=O)c2c(O)c3ccc(C(=O)Nc4ccc(F)cc4F)cc3[nH]c2=O)cc1 | -2% | -5 | 4% | -4 | 28% | x | x | x | x | x
